# From PubChem
# In the library only some 4.1% were active in any assay of this set; here they are far more common.
# ALR inh = human ALR oxidase inhibition via reduced H2O2; inhibition, % (concentration not given with the values); purified ALR, DTT oxidation, H2O2 HRP-luminol luminescence; 3.8% of 290,000 active; P55789;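 active means mean replicate inhibition above about 79%, with every replicate also reaching it, limit read from the data; inconclusive means only one of the two criteria met; inactive means mean below limit and not every replicate reaching it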
# Target sequence (P55789 whole entry, looked up): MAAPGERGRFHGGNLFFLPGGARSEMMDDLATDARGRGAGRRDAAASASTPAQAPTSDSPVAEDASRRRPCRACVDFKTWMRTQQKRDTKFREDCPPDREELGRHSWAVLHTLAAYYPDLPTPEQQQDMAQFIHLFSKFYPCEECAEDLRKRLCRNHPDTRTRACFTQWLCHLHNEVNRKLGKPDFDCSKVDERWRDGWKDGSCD
# PolyA inh = blocks polyadenylation in yeast reporter cells. S. cerevisiae SKY197-pL101 polyadenylation reporter, beta-gal luminescence; efflux-impaired pdr1/pdr3 knockout yeast; score 100 = 6 SD above DMSO. activity score, % at 12 µM. 0.02% of 300,000 active. AID 1875;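 active means lowest replicate activity score at least 50, where 100 means six control SD above control mean; inconclusive means lowest score under 50 but half or more replicates reach 50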;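 further: yeast exposed to compound for 9 h at 30 °C; higher score means more reporter readthrough which indicates perturbed polyadenylation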
# PfM18AAP inh = PfM18AAP enzyme inhibition; recombinant PfM18AAP, H-Glu-NHMec fluorogenic cleavage; inhibition, % at 7.35 µM; 1.2% of 290,000 active;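 active means inhibition above the campaign mean inhibition over all tested compounds plus 3 SD, cut at about 28% in these data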;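 further: 0% = plate median of test compound wells and 100% = 2 mM ZnCl2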
# CaV13 ICDI inh = Primary screen for inhibitors of IQ motif and Ca2+-dependent inactivation inhibitor domain binding in CACNA1D, Förster resonance energy transfer in living cells, …; HEK cells, CFP/YFP FRET ICDI-IQ, plate reader, 10 min; percent FRET-ratio fall versus neutral wells; inhibition, % at 12.3 µM; 0.098% of 340,000 active; AID 743397;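 active means mean replicate inhibition of at least 30% and at least 1% of replicates passing that level; inconclusive means only one of the two criteria is met; inactive means neither criterion is met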;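 further: 0% = median of the neutral control wells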
# IDE cell inh = inhibits human insulin-degrading enzyme in HEK cells; P14735; FAbetaB cleavage, fluorescence polarization; inhibition, % at 5.59 µM; 0.41% of 320,000 active; AID 434962;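 active means percent inhibition above the average of all tested compounds plus 3 SD, set per screening campaign, cut at about 16% in these data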;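 further: IDE supplied by intact live HEK cells; FP after avidin binding of uncleaved biotin substrate so inhibition keeps polarization high; 0% = DMSO wells and 100% = 60 µM reference IDE inhibitor Ii1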
# IDE act = activators of human insulin-degrading enzyme in cells; P14735; 0.073% of 340,000 active; AID 493087; HEK cells, FAbeta-B cleavage, fluorescence polarization; 0% vehicle, 100% cell-free pure enzyme wells; activation, % at 5.96 µM;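 active means activation above the mean of all tested compounds plus 3 SD, set per screening campaign, cut at about 17% in these data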
# An asterisk follows results filed as active; ? = inconclusive; . = no result given.
SMILES,ALR inh,PolyA inh,PfM18AAP inh,CaV13 ICDI inh,IDE cell inh,IDE act
CN1CCc2cc(O)c(O)cc2C(c2ccccc2)C1 (stereo unspecified),.,.,.,-5,4,6
Cc1ccc(C(C(=O)NC(C)(C)C)N(Cc2ccccc2)C(=O)c2snc(C(N)=O)c2N)o1 (stereo unspecified),-7,19,3,4,0,2
S=C(NCCCN1CCOCC1)Nc1ccc(Nc2ccccc2)cc1,99*,-3,3,-6,1,3
CCCNC(=O)C1(C)CCN(CCS(=O)(=O)c2ccc(C)cc2)C1 (stereo unspecified),.,.,.,-6,.,.
COC(=O)c1ccccc1NC(=O)CSc1n[nH]c(-c2ccco2)n1,8,-2,-5,-3,1,4
CC(C)Cn1c(-c2ccncc2)n[nH]c1=S,87*,10,18,0,3,7
Oc1c(N=Nc2ccccc2)sc2ccccc12,-7,22,0,-3,-2,0
Cc1ccccc1OCC(=O)Nc1nnc(-c2ccncc2)s1,87*,7,2,-21,2,1
Nc1nc2c(ncn2[C@@H]2O[C@H](CNCc3ccc4ncccc4c3)[C@@H](O)[C@H]2O)c(=O)[nH]1,.,.,.,-2,.,.
COc1ccc(N2C(=O)CC(N(Cc3ccco3)C(=O)CCC(=O)O)C2=O)cc1 (stereo unspecified),-14,26,1,-2,6,-6
COc1cc(NS(=O)(=O)c2ccc(NC(=O)COc3ccccc3C)cc2)nc(OC)n1,99*,1,5,.,-7,-3
CC(=O)Nc1ccc(S(=O)(=O)N[C@@H](C)C(=O)N2CCN(c3ccccn3)CC2)cc1,99*,0,.,-4,4,0
CCc1cc(C(=O)NNC(=O)CCN2CCN(c3ccccc3)CC2)sc1C,2,-9,0,.,3,2
CCN1CCCc2cc(CN(CCN3CCOCC3)C(=S)Nc3ccc(OC)c(OC)c3)ccc21,92*,-12,15,-1,-1,-4
CCN(CC)CCCn1c2c(c(SCC(=O)Nc3ccccc3Cl)nc1=O)CCC2,98*,-8,.,-6,0,2
CN(Cc1n[nH]c(=S)n1C)S(=O)(=O)c1ccccc1,85*,10,8,-8,0,-2
Cc1c(N(C)S(=O)(=O)c2cc(C(=O)NCC3CCCO3)ccc2Cl)c(=O)n(-c2ccccc2)n1C (stereo unspecified),-4,-2,.,-1,3,4
COc1ccc(Cc2nnc(NS(=O)(=O)c3ccccc3)s2)cc1,28,3,-1,2,7,6
CC(=O)Nc1ccc(NC(=O)CSc2nc3nc(-c4cccs4)cc(C(F)(F)F)c3c(=O)[nH]2)cc1,99*,13,0,-2,2,8
CN(C)CCCN(C(=O)COc1ccc(Cl)cc1)c1nc2ccc(F)cc2s1,-3,0,-1,-2,8,18*
COc1ccc(-c2cn[nH]c2N)cc1OC,99*,4,9,-6,9,11
O=C(COc1cc(Cl)c(Cl)cc1Cl)Nc1ccncc1,-5,-26,-5,-5,0,1
O=C1CC(c2ccco2)CC(O)=C1C=Nc1cc(Cl)ccc1Cl (stereo unspecified),-1,-5,11,-3,10,1
Cc1ccnc(Sc2ccc([N+](=O)[O-])cc2[N+](=O)[O-])n1,-9,-1,4,-9,-2,1
Cn1ccnc1SCC(=O)Nc1cccc(O)c1,-10,11,-1,-7,6,-4
SMILES,ALR inh,PolyA inh,PfM18AAP inh,CaV13 ICDI inh,IDE cell inh,IDE act
O=C(CN1C(=O)COc2ccccc21)NC1CCCC1,-1,7,-2,-8,6,-1
CCCCc1c(O)nc(SCC(=O)N2CCOCC2)[nH]c1=O,98*,9,-1,.,-5,1
O=C1/C(=C\c2ccco2)SC(=S)N1C1CCS(=O)(=O)C1 (stereo unspecified),-15,11,29*,-5,2,.
CC(=O)N1NC(=Nc2ccccc2)SC1(C)C,98*,-12,2,-2,4,4
C/C(=N\Nc1nccnc1Cl)c1ccc(O)cc1,93*,-15,6,-21,-4,0
COc1ccc(-c2csc(=Nc3ccccc3)n2CCO)cc1,97*,27,30*,-5,3,2
NNC(=S)Nc1ccc(S(=O)(=O)N2CCCCC2)cc1,5,-11,12,-16,-8,3
CCc1nnc(NS(=O)(=O)c2ccc(NC(=O)/C=C/c3ccc(F)cc3)cc2)s1,98*,7,0,-6,0,1
O=C(O)c1ccc(Nc2nc3ccccc3nc2NS(=O)(=O)c2ccc(F)cc2)cc1,98*,-5,-15,-14,1,-5
CCCNC(=O)C1(C)CCCN(C(=O)c2ccccc2OC(F)(F)F)C1 (stereo unspecified),.,.,.,-10,.,.
O=c1[nH]c(-c2ccc(-c3cccc(Cl)c3)o2)nc2ccccc12,-2,.,.,-6,9,2
COc1cc(C=NN2CCCCC2)cc(OC)c1OC,.,.,.,-6,.,.
CCOC(=O)C(NCCc1ccccc1F)(NC(=O)CC)C(F)(F)F (stereo unspecified),4,2,-1,-3,-3,3
N#CCC(=O)Nc1ccc(C(=O)OCC(=O)Nc2ccc3ccccc3c2)cc1,92*,.,.,-15,1,3
Cc1ccc(C)c(OCCSc2nnc(C)c(=O)[nH]2)c1,14,11,0,5,3,1
Cc1c(N=C2NC(=O)/C(=C/c3ccc(O)cc3)S2)c(=O)n(-c2ccccc2)n1C,99*,-24,17,-3,1,1
O=S(=O)(NCCN1CCCC1)c1cccc2cccnc12,37,23,-8,-2,4,5
COc1nc(Cl)cn(-c2ccc(C)cc2)c1=O,-5,-11,-9,-4,-5,1
O=C(O)c1ccc(-c2nc(-c3ccccc3)cs2)cc1,95*,1,-8,13,1,2
O=C(Cn1ccc([N+](=O)[O-])n1)Nc1ccccn1,-5,-1,-4,-6,6,3
Cc1csc(=Nc2c(C)n(C)n(-c3ccccc3)c2=O)n1Cc1ccccc1,97*,-3,10,-5,1,-6
CCn1nc(C)cc1-c1nnc(Sc2ncc([N+](=O)[O-])s2)n1C,.,-56,-149,-5,-5,-6
COC(=O)[C@@H](NC(=O)N1CCC(Cc2ccccc2)CC1)C(C)C,-3,32,1,-3,2,7
